A selection: hits, their analogues and other compounds. The true share with any hit is near 2.9%.
mIDH1 inhibitor = inhibitors of human mutant IDH1 R132H; O75874; 0.093% of 390,000 active; Potency, µM (series often up to 76.6 µM), actives largely listed as inhibitors; IDH1-R132H enzyme, NADPH consumption, diaphorase/resazurin fluorescence; note: nearly all actives have a fitted effect of over 65% in size
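IDH1-R132H (0.5 ug/mL dispensed) in pH 7.5 Tris buffer was preincubated 30 min with compound, then given a substrate mix of 0.016 mM NADPH and 2 mM alpha-KG for 80 min at room temperature; remaining NADPH was read by diaphorase/resazurin fluorescence.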
DRD3 antagonist = blocks the human D3 dopamine receptor | P35462 | D3R cells, DiscoveRx beta-arrestin luminescence, antagonist mode; stronger effect = lower value | max response, negative = inhibition, % | 2.5% of 360,000 active; in the data active = max response below about -50%; inconclusive = no clear call, values can overlap the other calls
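Cells expressing the human receptor were seeded at 1500 cells/well, incubated overnight at 37 degrees C in 5% CO2, then exposed to library compounds with dopamine controls for 90 minutes at 37 degrees C before luminescent detection.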
B2AR arrestin = beta2AR (human) beta-arrestin recruitment activity; P07550; beta-arrestin recruitment to beta2AR, cell-based reporter; Potency, µM (doses to about 46.1 µM), actives largely listed as activators; 0.02% of 330,000 active; AID 492947; note: nearly all actives have a fitted effect of over 65% in size
Target sequence (P07550 whole entry, looked up): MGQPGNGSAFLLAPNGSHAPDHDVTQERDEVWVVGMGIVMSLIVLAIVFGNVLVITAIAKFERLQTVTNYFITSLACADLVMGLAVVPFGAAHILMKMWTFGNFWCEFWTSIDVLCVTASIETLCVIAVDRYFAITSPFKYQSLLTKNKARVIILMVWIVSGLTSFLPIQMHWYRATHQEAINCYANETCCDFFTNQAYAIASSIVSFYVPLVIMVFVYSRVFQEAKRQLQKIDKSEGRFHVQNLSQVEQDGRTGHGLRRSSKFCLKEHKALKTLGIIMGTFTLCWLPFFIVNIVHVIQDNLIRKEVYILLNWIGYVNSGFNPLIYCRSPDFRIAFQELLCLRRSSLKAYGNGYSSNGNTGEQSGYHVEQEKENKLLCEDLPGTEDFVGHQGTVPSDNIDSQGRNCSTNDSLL
Integrin act MD = activates integrin-mediated alleviation for muscular dystrophy; 0.064% of 350,000 active; alpha7betagal myoblasts, beta-gal FDG fluorescence, 48 h; Potency, µM (highest dose often 38.3 µM), usual class: activators; note: nearly all actives have a fitted effect of over 60% in size
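Alpha7betagal+/- myoblasts (passage 13) were plated 16-24 hr, then exposed to compounds (1:260 dilution of DMSO stock) for 48 hours at 37C. After MPER lysis, β-galactosidase reporter activity was read as FDG fluorescence (ex 480/em 540) after 30 minutes.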
DRD3 agonist = D3 dopamine receptor (human) agonism; D3R DiscoveRx beta-arrestin cells, luminescence, 90 min; AID 652048; 0.58% of 410,000 active; max activation, %; P35462; in the data active = max activation above about 30%
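Cells at 1500/well, incubated overnight, then treated with pinned compounds (dopamine as control) for 90 min at 37 degrees C. DiscoveRx reagent added for 30 - 60 minutes at room temperature; luminescence read.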
A number is an active result; . = inactive; ? = inconclusive; / = not tested or not shown; ! = not active in a repeat; [ ] = another dose, or the depositor's remark. Unless noted, calls come from the whole dose curve; as a rule, active = well fitted curve in the direction sought with a large enough effect; inconclusive = small, poorly fitted or top-dose-only effect, or another doubt; inactive = no such curve, though single readings can be large; an effect the other way counts as inactive or inconclusive.

SMILES | mIDH1 inhibitor | DRD3 antagonist | B2AR arrestin | Integrin act MD | DRD3 agonist
CCOc1ccc(-c2c(=O)n(OCc3ccc([N+](=O)[O-])cc3)c3ccccc3[n+]2[O-])c(OCC)c1 | . | . | / | . | .
CCNS(=O)(=O)c1ccc(CCC(=O)N2CCc3ccccc3C2)cc1 | . | -72 | . | . | .
CC(=O)c1cc(C#N)c(Oc2ccccc2)nc1C | . | . | / | . | .
Cc1ccc(S(=O)(=O)CCC(=O)OCC(=O)c2cc(C)ccc2C)cc1 | . | . | . | . | .
CC(C)N1CCc2c(sc(NC(=S)NC(=O)c3ccccc3)c2C#N)C1 | . | . | . | . | .
C=CCOc1ccc(CNc2nccs2)cc1OCC | . | -54 | . | . | .
Cc1cc(C)c(OCC(O)CN2CCN(c3ccccn3)CC2)c(C)c1 (configuration not stated) | . | . | . | . | 106
COc1ccc(NC(=S)N(CCCN2CCN(C)CC2)Cc2cccs2)cc1 | . | . | . | . | .
COc1ccc(OCCN(C)Cc2ccccc2)cc1 | . | ? | . | . | .
Cc1ccc(Cn2c(C(=O)NCCCN3CCOCC3)cc3sccc32)cc1 | . | -51 | . | . | .
COc1ccc(Cl)cc1NC(=O)N1CCN(C2CCCCC2)CC1 | . | -57.3 | . | . | .
Cn1c(=O)cc(SCC(=O)NCCCN2CCOCC2)c2ccccc21 | . | . | . | . | .
Cc1ccccc1CS(=O)(=O)CCC(=O)NCCN1CCN(c2cccc(Cl)c2)CC1 | . | -54 | . | . | .
O=C(Nc1ccc(S(=O)(=O)Nc2nccs2)cc1)c1ccccc1OC(F)F | . | . | . | 10µM | .
O=C1CN(C(=O)c2cccc(Br)c2)C(c2ccccc2)c2cc(Cl)ccc2N1 (configuration not stated) | . | / | / | / | .
CC(CCc1ccccc1)NCc1ccncc1 (configuration not stated) | . | . | . | . | 78
COc1ccc(C(=O)N2CCC(C(=O)c3ccc(F)cc3)CC2)cc1 | . | . | . | . | .
COc1ccccc1N1CCN(C2CCN(S(=O)(=O)c3ccc(C)cc3)CC2)CC1 | . | -70 | . | . | .
COc1cccc(CNC(=O)C(=O)NCC(c2ccc3c(c2)OCO3)N2CCOCC2)c1 (configuration not stated) | . | / | / | / | .
COc1ccccc1N1CCN(Cc2cnc3ccc(Cl)cn23)CC1 | . | -91 | . | . | .
COc1ccc(NC(=O)Cn2c(=O)n(Cc3ccccc3)c(=O)c3sc4ccccc4c32)cc1 | . | / | / | / | .
CC(=O)OCC(=O)Nc1cc(C#N)cc(NC(=O)COC(C)=O)c1Cl | / | / | / | / | .
Cc1cccc(NCc2ccc(O)c3ncccc23)c1C | . | . | . | . | .
Cc1ccc(S(=O)(=O)CCC(=O)OCC(=O)c2c[nH]c3ccccc23)cc1 | . | . | . | . | 32.9
CC(C)(C)NCCCCOc1ccccc1F | . | . | . | . | .
SMILES | mIDH1 inhibitor | DRD3 antagonist | B2AR arrestin | Integrin act MD | DRD3 agonist
COc1ccc(CNC(=O)CN2C(=O)c3ccccc3C2=O)cc1 | . | . | . | . | .
O=C(CN1CCCCC1)N1CCc2ccccc21 | . | -85.7 | . | . | .
Cc1nc2c(cc1N)nc(C)n2Cc1ccccc1 | . | -50.7 | . | . | .
O=C(C#Cc1ccccc1)c1ccc([N+](=O)[O-])cc1 | . | -72 | . | . | .
CC1CCN(CCOCCSc2ccc(Cl)cc2)CC1 | . | -109.5 | . | . | .
CCOc1cc(/C=N/NC(=O)c2cccc([N+](=O)[O-])c2)ccc1OS(=O)(=O)c1ccccc1 | . | -61.2 | . | . | .
CSCC[C@H](NC(=O)[C@H](Cc1c[nH]c2ccccc12)NC(=O)CCNC(=O)OC(C)(C)C)C(=O)N[C@@H](CC(=O)O)C(=O)N[C@@H](Cc1ccccc1)C(N)=O | / | / | / | / | .
O=C(/C=C/c1cn(-c2ccccc2)nc1-c1cccnc1)c1ccco1 | . | . | . | . | .
Cc1cccc(C)c1-n1nnnc1C(c1cccs1)N1CCN(C/C=C/c2ccccc2)CC1 (configuration not stated) | / | -84.0 | / | / | .
Cc1noc(NS(=O)(=O)c2ccc(NS(=O)(=O)c3ccc(Cl)cc3)cc2)c1C | . | . | . | . | .
CC[C@H](C)[C@H]1CNC(=S)N1CC1CCN(CCC23CC4CC(CC(C4)C2)C3)CC1 | . | -83.0 | / | . | .
Oc1c(Cl)cc(Cl)cc1/C=N/NC(=S)NC1CC2C=CC1C2 (configuration not stated) | . | -85 | . | . | .
O=C(NCc1cccs1)C1Cc2c(-c3ccc(Cl)cc3)ccnc2O1 (configuration not stated) | / | . | / | / | .
Cc1ccc(Nc2nc(N)nc(CSc3nc4ccccc4s3)n2)cc1 | . | . | . | . | 45.2!
CCCCCOc1ccc(C(=O)N(Cc2ccco2)C2CCS(=O)(=O)C2)cc1 (configuration not stated) | . | . | . | . | 30
COc1ccc(CCNC(=O)CSCc2nc(-c3cccc(C)c3)oc2C)cc1OC | . | / | / | / | .
Cc1ccccc1NC(=O)COC(=O)c1ccc(S(C)(=O)=O)c([N+](=O)[O-])c1 | . | -98 | . | . | .
CCOc1ccc(OCCOc2cccc(C(F)(F)F)c2)cc1 | . | . | . | . | .
O=C(O)CCC(C(=O)O)n1c(O)c(C2=c3ccccc3=NC2=O)sc1=S (configuration not stated) | . | -102.8 | . | . | .
CCCCN(C)CCn1c(=S)[nH]c2ccc(N3CCOCC3)cc2c1=O | . | -66 | . | .[7.66 µM] | .
Cc1ccc([C@H]2N[C@]3(CCCN(Cc4ccc(F)cc4)C3=O)[C@H]3C(=O)N(Cc4ccccc4)C(=O)[C@@H]23)cc1 | . | . | / | . | .
Fc1ccc(N2CCN(c3nc4ccccc4c4nc(-c5cccnc5)nn34)CC2)cc1 | . | / | / | / | .
O=C(NC(=S)NCc1nc2ccccc2[nH]1)c1ccccc1F | . | -63 | . | . | .
O=C1NC[C@H](CCCCN2C[C@H](Cc3ccc(O)cc3)N(Cc3ccccc3)C(=O)C2=O)N(CCc2ccc(O)cc2)C1=O | / | . | / | / | 37
O=C(COC(=O)c1ccc(Cl)nc1)NCc1ccc(F)cc1 | . | -50 | . | . | .
COc1ccc(C(=O)C(C)OC(=O)CNC(=O)c2ccco2)cc1 (configuration not stated) | . | . | . | ? | .
